Records with an inconclusive call do not appear. Calls of active or inactive are those of the source. Unless noted, the call rests on the fitted dose curve; in most records, active means well fitted curve in the direction sought with a large enough effect; inconclusive means small, poorly fitted or top-dose-only effect, or another doubt; inactive means no such curve, though single readings can be large; an effect the other way counts as inactive or inconclusive.
Tests used:
[1] = target: Cytochrome P450 1A2 (Homo sapiens) (UniProt P05177); assay: p450-cyp1a2 (AID 410; calls by dose curve; further: potency means the concentration at half of the fitted maximal effect); settings: recombinant CYP1A2, luciferin-ME demethylation, luminescence; series mostly up to 57 µM
Sequence of Cytochrome P450 1A2 (Homo sapiens) (P05177 whole entry, looked up): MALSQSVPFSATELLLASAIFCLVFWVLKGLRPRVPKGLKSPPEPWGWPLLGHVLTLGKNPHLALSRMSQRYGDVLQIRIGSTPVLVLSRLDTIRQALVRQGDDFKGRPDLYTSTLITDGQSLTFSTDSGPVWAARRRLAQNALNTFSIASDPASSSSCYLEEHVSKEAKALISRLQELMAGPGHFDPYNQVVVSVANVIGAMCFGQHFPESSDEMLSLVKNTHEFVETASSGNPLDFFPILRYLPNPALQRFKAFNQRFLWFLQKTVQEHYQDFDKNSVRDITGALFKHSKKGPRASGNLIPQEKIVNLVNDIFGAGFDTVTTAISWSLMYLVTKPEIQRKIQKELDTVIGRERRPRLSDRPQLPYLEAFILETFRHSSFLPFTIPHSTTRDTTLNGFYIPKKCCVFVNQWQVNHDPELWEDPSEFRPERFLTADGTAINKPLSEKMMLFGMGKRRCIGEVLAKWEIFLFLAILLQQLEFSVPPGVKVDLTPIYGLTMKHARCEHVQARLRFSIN
In short: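 Luminescent demethylation readout: Luciferin-ME (100uM, equal to Km) turned over by 20nM CYP1A2 for 60 min at room temperature after NADPH regeneration addition, following 10 min compound preincubation. Normalization used 57 uM furafylline as full inhibition.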

[2] = target: Glucocorticoid receptor (Homo sapiens) (UniProt P04150); assay: GR-EFC Redistribution (AID 451; calls by dose curve; further: potency means the concentration at half of the fitted maximal effect); settings: CHO-K1 GR-EFC translocation, beta-gal luminescence, 2 h
Sequence of Glucocorticoid receptor (Homo sapiens) (P04150 whole entry, looked up, the tested form may be a part): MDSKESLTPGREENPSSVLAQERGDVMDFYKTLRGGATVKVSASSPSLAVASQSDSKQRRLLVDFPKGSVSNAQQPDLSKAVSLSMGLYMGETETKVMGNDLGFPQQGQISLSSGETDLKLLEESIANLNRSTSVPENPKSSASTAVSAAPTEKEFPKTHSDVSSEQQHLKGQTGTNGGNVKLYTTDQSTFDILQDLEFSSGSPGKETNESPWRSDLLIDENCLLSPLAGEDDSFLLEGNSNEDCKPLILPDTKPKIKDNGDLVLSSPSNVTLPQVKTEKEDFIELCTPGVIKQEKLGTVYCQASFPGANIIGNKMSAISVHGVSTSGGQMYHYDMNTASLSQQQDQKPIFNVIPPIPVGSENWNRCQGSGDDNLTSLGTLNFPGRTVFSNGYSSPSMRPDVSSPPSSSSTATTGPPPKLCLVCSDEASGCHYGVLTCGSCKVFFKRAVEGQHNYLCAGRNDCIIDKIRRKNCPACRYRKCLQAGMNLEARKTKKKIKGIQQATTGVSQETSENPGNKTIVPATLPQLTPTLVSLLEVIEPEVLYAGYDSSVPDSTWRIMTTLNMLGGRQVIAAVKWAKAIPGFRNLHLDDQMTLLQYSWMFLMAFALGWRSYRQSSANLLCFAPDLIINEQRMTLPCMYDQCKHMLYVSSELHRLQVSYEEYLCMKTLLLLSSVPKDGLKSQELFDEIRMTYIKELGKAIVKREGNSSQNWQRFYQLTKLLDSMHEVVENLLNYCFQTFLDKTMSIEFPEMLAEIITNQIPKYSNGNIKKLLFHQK
In short: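 CHO-K1 cells expressing nuclear EA and GR-ED fragments of b-gal; compounds titrated up to 46 uM final, 2 h at 37 C. GR nuclear translocation read as complemented b-gal luminescence after 1 h RT detection.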

[3] = target: 3',5'-cyclic-AMP phosphodiesterase 4B (Homo sapiens) (UniProt Q07343); assay: qHTS Assay for Inhibitors of PDE-IV (AID 607; active means well fitted activation curve with a large enough effect in the main read-out, with a control signal flat, not every such curve was filed as active); settings: HEK293 ACTOne CNG channel cells, membrane potential fluorescence; series mostly up to 22.9 µM
Sequence of 3',5'-cyclic-AMP phosphodiesterase 4B (Homo sapiens) (Q07343 whole entry, looked up): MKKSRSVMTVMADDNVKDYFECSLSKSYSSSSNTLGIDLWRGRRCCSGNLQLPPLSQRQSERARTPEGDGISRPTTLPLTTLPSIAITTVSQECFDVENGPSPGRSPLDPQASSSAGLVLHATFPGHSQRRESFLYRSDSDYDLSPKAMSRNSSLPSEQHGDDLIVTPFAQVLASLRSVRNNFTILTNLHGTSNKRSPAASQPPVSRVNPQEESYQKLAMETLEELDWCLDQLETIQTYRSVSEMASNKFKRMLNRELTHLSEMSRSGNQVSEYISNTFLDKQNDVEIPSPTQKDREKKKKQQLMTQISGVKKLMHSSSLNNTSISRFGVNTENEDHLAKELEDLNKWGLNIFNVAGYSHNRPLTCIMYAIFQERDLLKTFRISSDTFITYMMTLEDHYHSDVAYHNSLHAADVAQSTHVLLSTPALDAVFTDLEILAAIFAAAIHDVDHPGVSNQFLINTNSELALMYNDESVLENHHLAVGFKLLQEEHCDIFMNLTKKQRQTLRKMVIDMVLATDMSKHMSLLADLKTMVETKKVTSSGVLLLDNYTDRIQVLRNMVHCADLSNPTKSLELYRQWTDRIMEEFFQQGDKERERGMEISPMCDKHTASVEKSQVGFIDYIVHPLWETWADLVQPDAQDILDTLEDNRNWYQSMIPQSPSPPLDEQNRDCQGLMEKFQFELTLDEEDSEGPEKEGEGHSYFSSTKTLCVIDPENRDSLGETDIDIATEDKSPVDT
In short: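 ACTOne HEK293 cells carry a modified cAMP-gated CNG channel and express endogenous PDE4; plated 1000 cells/well, compounds up to 22.9 uM final. Membrane-potential dye fluorescence (ex 535/em 590) was read; parental cells received 10 uM forskolin + 100 uM RO 20-1724.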

[4] = target: Guanine nucleotide-binding protein G(i) subunit alpha-1 (Homo sapiens) (UniProt P63096); assay: qHTS Assay for Inhibitors of RGS12 GoLoco Motif Activity (Green Fluorophore) (AID 879); settings: Galphai1/FITC-RGS12 GoLoco peptide, fluorescence polarization; series mostly up to 57.1 µM;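 further: negative values mean loss of peptide binding seen as reduced polarization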
Sequence of Guanine nucleotide-binding protein G(i) subunit alpha-1 (Homo sapiens) (P63096 whole entry, looked up): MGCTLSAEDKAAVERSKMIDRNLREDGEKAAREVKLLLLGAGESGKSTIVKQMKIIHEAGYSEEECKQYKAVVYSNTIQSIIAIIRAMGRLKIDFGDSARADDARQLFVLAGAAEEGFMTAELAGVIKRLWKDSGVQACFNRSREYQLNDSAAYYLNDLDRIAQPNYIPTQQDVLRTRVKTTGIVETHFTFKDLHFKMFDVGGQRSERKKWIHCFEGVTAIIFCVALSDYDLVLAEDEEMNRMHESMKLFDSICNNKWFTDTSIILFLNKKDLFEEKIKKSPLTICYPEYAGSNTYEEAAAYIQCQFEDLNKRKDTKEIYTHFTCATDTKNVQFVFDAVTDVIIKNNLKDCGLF
In short: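 A drop in FITC polarization marked displacement of the FITC-tagged RGS12 GoLoco peptide (10 nM) from Gαi1 (50 nM). Compounds were incubated 10 min at room temperature in Tris pH 7.5 buffer containing 150 mM NaCl, 0.1 mM GDP and 0.05% NP40; unlabeled peptide titration served as control.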

[5] = target: Cytochrome P450 3A4 (Homo sapiens) (UniProt P08684); assay: qHTS Assay for Inhibitors and Substrates of Cytochrome P450 3A4 (AID 884); settings: recombinant CYP3A4, Luciferin-PPXE luminescence; series mostly up to 57.1 µM; further: nearly all actives have a fitted effect of over 50% in size; further: potency means the concentration at half of the fitted maximal effect
Sequence of Cytochrome P450 3A4 (Homo sapiens) (P08684 whole entry, looked up): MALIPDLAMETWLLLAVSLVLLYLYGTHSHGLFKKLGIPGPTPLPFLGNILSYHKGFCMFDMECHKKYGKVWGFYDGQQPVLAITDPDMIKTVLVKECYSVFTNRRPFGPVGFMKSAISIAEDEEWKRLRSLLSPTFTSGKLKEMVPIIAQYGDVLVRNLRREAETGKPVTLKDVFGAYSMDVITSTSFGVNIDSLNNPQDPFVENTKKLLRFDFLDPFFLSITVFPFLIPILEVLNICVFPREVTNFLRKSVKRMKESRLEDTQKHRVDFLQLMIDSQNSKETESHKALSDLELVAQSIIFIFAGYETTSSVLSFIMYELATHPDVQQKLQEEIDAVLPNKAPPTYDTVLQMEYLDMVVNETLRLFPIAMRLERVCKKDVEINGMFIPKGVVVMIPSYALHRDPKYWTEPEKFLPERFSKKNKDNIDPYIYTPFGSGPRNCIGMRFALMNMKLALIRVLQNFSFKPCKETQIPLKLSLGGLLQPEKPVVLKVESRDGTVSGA
In short: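 Luminescent readout of luciferin produced by CYP3A4 (20 nM) dealkylation of Luciferin-PPXE, 25 uM (its KM). NADPH-driven reaction ran 60 min at RT after 10 min compound preincubation; data scaled to 57 uM ketoconazole as 100% inhibition.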

[6] = qHTS Assay for Identification of Small Molecule Antagonists for Thrombopoietin (TPO) Signaling Pathway (AID 918); settings: TPO-dependent cell signaling reporter, antagonist mode; further: potency means the concentration at half of the fitted maximal effect; nearly all actives have a fitted effect of over 60% in size
In short: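 Inhibition read as reduced luciferase luminescence after 24 h at 37 C in IL-3-deprived Ba/F3 cells carrying human TPO receptor and GPIIb-promoter reporter, stimulated with 26 pM TPO (final, its EC50) alongside compound.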

[7] = target: Muscarinic acetylcholine receptor M1 (Rattus norvegicus) (UniProt P08482); assay: qHTS Assay for Antagonists of Acetylcholine Muscarinic M1 Receptor: Kinetic Measurement of Intracellular Calcium Response (AID 943); settings: M1-expressing cells, kinetic intracellular calcium fluorescence; series mostly up to 35.3 µM;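 further: Fluo-4 calcium signal as peak divided by basal fluorescence over 4 min; nearly all actives have a fitted effect of over 75% in size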
In short: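 Antagonism measured as reduction of carbachol-evoked (EC80, 100 nM final) calcium flux in rat M1-CHO cells after 10 min compound exposure. Fluo-4 signal read kinetically; ratio of maximal to basal fluorescence.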

[8] = target: Pyruvate kinase (Leishmania mexicana) (UniProt Q27686); assay: qHTS Validation Assay for Inhibitors of Leishmania Mexicana Pyruvate Kinase (AID 945); settings: purified L. mexicana pyruvate kinase, enzyme activity, E451W mutant enzyme; series mostly up to 57.5 µM
Sequence of Pyruvate kinase (Leishmania mexicana) (Q27686 2-499 E452W): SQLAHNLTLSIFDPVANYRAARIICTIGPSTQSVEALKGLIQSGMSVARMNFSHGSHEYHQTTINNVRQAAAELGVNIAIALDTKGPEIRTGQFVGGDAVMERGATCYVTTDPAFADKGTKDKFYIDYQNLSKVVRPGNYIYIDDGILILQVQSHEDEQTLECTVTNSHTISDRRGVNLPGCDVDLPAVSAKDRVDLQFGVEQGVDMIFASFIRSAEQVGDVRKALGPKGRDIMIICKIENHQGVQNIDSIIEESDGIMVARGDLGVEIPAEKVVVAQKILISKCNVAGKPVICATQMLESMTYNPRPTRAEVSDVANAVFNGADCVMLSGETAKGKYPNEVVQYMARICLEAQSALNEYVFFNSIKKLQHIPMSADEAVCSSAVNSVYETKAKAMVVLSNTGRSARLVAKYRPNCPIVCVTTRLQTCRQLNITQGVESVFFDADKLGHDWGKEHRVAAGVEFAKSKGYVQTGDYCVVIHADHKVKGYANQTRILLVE
In short: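 Pyruvate kinase activity of E451W LmPYK (0.2 nM) was followed as ATP output after 1 h at room temperature with 0.5 mM PEP and 0.1 mM ADP, detected by PKLight luminescence.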

[9] = target: Pyruvate kinase PKM (Homo sapiens) (UniProt P14618); assay: qHTS Assay for Activators of Human Muscle Pyruvate Kinase (AID 954; active means well fitted curve in the direction sought with a large enough effect, not every such curve was filed as active); settings: purified human muscle pyruvate kinase, luciferase-coupled luminescence, 1 h; series mostly up to 57.5 µM
In short: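 A coupled luminescent readout tracked ATP made from ADP by purified PKM2. Final conditions included 0.1 nM enzyme, PEP and ADP at 0.5 and 0.1 mM, pH 7.2 imidazole buffer with BSA, and a one-hour room-temperature reaction.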

[10] = target: Alpha-galactosidase A (Homo sapiens) (UniProt P06280); assay: Counterscreen for Glucocerebrosidase Inhibitors: qHTS Assay for Human alpha-Galactosidase at pH 4.5 (AID 992); settings: purified enzyme, fluorogenic substrate; series mostly up to 76.9 µM
Sequence of Alpha-galactosidase A (Homo sapiens) (P06280 whole entry, looked up): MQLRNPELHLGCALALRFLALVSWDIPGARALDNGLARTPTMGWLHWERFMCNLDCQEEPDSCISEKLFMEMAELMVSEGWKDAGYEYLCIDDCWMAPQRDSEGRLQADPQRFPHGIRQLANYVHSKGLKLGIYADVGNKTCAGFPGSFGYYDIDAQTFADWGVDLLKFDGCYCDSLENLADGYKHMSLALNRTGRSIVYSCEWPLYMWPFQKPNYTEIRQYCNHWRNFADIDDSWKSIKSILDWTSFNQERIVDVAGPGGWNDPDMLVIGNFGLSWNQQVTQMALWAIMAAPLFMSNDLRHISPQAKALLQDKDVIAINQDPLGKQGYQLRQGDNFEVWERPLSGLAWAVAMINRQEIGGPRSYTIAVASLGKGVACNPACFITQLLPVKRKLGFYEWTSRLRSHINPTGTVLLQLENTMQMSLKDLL
In short: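 Citrate buffer pH 4.5, Tween-20 0.005%. Enzyme 2 nM, substrate 80 uM, 20 min RT. Stop pH 10. Fluorescence Ex 365/Em 440. AC50 by Hill fit.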

[11] = target: alpha-glucosidase (Oryza sativa, rice) (UniProt Q653V4); assay: Counterscreen for Glucocerebrosidase Inhibitors: qHTS Assay for Rice alpha-Glucosidase at pH 5.0 (AID 997); settings: rice alpha-glucosidase enzyme activity; series mostly up to 76.9 µM
In short: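 Endpoint fluorogenic assay at pH 5.0: compounds (0.7 nM to 77 uM) titrated against 4 nM rice enzyme and 400 uM 4-MU-alpha-glucoside for 20 min at room temperature; NaOH/glycine stop, read ex 365/em 440 nm, Hill-fitted AC50.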

[12] = target: Ubiquitin carboxyl-terminal hydrolase 1 (Homo sapiens) (UniProt O94782); assay: Inhibitors of USP1/UAF1: Pilot qHTS (AID 504865); settings: purified USP1/UAF1, Ub-rhodamine cleavage fluorescence; series mostly up to 114 µM; further: nearly all actives have a fitted effect of over 35% in size; further: potency means the concentration at half of the fitted maximal effect
Sequence of Ubiquitin carboxyl-terminal hydrolase 1 (Homo sapiens) (O94782 whole entry, looked up): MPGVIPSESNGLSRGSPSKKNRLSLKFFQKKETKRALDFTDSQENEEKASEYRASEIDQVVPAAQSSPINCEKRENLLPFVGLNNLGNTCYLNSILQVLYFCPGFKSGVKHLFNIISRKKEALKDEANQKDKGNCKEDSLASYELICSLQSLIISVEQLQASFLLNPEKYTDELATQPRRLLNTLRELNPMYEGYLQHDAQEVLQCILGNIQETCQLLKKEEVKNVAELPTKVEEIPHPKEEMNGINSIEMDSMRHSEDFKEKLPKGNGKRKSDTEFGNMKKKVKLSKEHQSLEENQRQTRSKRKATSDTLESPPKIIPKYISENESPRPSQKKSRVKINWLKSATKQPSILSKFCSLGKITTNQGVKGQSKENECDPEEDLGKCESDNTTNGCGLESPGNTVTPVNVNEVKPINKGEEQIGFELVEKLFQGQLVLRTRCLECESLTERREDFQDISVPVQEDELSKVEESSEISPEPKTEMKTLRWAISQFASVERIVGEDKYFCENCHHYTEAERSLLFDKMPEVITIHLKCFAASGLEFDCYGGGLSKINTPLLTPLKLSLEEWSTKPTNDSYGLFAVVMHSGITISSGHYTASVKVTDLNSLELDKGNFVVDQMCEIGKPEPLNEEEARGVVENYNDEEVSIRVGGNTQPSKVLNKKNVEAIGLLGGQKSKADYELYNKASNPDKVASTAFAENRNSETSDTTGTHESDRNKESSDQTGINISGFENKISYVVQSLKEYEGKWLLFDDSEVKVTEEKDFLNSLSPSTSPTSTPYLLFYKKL
In short: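 In 50mM HEPES pH 7.8 containing 0.5mM EDTA, 1mM TCEP, 0.1 mg/ml BSA and 0.01% Tween-20, 1nM USP1/UAF1 is exposed to compound for 15 min, then Ub-Rho (150nM final) is added and fluorescence is read over time.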

[13] = target: DNA dC->dU-editing enzyme APOBEC-3G (Homo sapiens) (UniProt Q9HC16); assay: qHTS for inhibitors of Vif-A3G interactions: Validation (AID 588379); settings: Vif-A3G protein interaction assay; series mostly up to 46.1 µM
Sequence of DNA dC->dU-editing enzyme APOBEC-3G (Homo sapiens) (Q9HC16 whole entry, looked up): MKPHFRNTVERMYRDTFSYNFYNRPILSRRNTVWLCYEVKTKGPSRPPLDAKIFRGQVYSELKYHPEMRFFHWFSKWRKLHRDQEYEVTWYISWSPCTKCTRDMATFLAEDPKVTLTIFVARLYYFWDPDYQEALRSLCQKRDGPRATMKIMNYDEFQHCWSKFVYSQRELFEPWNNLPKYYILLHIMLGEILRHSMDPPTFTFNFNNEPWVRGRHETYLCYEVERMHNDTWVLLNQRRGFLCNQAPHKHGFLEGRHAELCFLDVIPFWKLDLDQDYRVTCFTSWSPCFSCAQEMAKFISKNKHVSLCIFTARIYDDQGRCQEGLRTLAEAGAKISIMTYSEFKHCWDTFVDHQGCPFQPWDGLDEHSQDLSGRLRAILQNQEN
In short: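 Yellow fluorescence (Ex 488, Em 500-530) of Vif-coexpressing HeLa A3G-eYFP cells, scanned by Acumen cytometer, reports blocked A3G degradation. Cells plated at 700/well overnight at 37 deg C before compound addition, then a further overnight compound incubation at 37 deg C.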

[14] = tested on: Zika virus NS2B-NS3 protease; assay: Primary screen GU AMC qHTS for Zika virus inhibitors (AID 1347154); settings: Zika NS2B-NS3 unlinked protease, AMC fluorogenic substrate; series mostly up to 54.1 µM; further: nearly all actives have a fitted effect of over 70% in size; further: potency means the concentration at half of the fitted maximal effect
In short: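 Unlinked Zika NS2B hydrophilic domain–NS3 protease complex at 25 nM in 10 mM Tris-HCl pH 8.0, 0.01% Tween 20, with an AMC peptide substrate. Fluorescence change (340/450 nm) over 15 min at room temperature, normalized to controls, fitted to 4-parameter Hill.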

[15] = target: Glucocorticoid receptor (Homo sapiens) (UniProt P04150); assay: GR-GFP Redistribution (AID 450;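 active means compounds whose dose series gives a full or clear partial fitted curve of increased nuclear translocation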; further: potency means the concentration at half of the fitted maximal effect); settings: U2OS GR-GFP nuclear translocation, laser cytometry, 2 h
[16] = target: Mitogen-activated protein kinase 10 (Mus musculus) (UniProt Q61831); assay: JNK3 AlphaScreen Assay (AID 530; active means well fitted curve in either direction with a large enough effect, not every such curve was filed as active;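 further: kinase came from lysate of stimulated human HepG2 cells; signal reports phosphorylation of biotinylated GST-cJun 1-79 at Ser73 with 10 µM ATP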); settings: JNK3 lysate, c-Jun phosphorylation; series mostly up to 57.1 µM
In short: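 Activity was read by AlphaScreen after JNK3-containing HepG2 lysate (cytokine pre-activated) phosphorylated biotinylated GST-cJun with 10 uM ATP at room temperature. Phospho-Ser73 cJun antibody with Protein-A acceptor beads provided detection.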

[17] = target: Cytochrome P450 2C9 (Homo sapiens) (UniProt P11712); assay: qHTS Assay for Inhibitors and Substrates of Cytochrome P450 2C9 (AID 883); settings: recombinant CYP2C9, luciferin-H luminescence, 60 min; series mostly up to 57.1 µM; further: potency means the concentration at half of the fitted maximal effect; nearly all actives have a fitted effect of over 60% in size
In short: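 Signal: luciferase luminescence reporting luciferin produced by CYP2C9. Conditions: 10nM enzyme, Luciferin-H 100uM at KM, 25mM KPO4, 37C, 60 min NADPH-driven reaction. Reference: 57uM sulphaphenazole as 100% inhibition.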

[18] = target: Cytochrome P450 3A4 (Homo sapiens) (UniProt P08684); assay: qHTS Assay for Activators of Cytochrome P450 3A4 (AID 885); settings: recombinant CYP3A4, Luciferin-PPXE luminescence, 60 min; series mostly up to 57.1 µM; further: nearly all actives have a fitted effect of over 65% in size
In short: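 CYP3A4 activity: Luciferin-PPXE O-dealkylation, 25uM substrate, 200mM KPO4, RT throughout. Read-out is luciferase luminescence; higher values reflect activation.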

[19] = target: Cytochrome P450 2C19 (Homo sapiens) (UniProt P33261); assay: qHTS Assay for Inhibitors and Substrates of Cytochrome P450 2C19 (AID 899); settings: recombinant CYP2C19, luciferin-H EGE luminescence; series mostly up to 57.1 µM; further: potency means the concentration at half of the fitted maximal effect; nearly all actives have a fitted effect of over 60% in size
In short: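 Signal comes from luciferase acting on luciferin released by CYP2C19-mediated hydroxylation of Luciferin-H EGE, 10uM (KM). Assay mix: 5nM enzyme, 50mM KPO4; 60 min at 37C with NADPH regeneration. Data normalized against 57uM ketoconazole.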

[20] = target: Cytochrome P450 2D6 (Homo sapiens) (UniProt P10635); assay: qHTS Assay for Inhibitors and Substrates of Cytochrome P450 2D6 (AID 891); settings: recombinant CYP2D6, luciferin-ME EGE luminescence; series mostly up to 57.1 µM; further: potency means the concentration at half of the fitted maximal effect; nearly all actives have a fitted effect of over 60% in size
In short: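 Luminescent read-out of luciferin formed by 5 nM human CYP2D6 demethylating 30 uM Luciferin-ME EGE (Km level) over 60 min at room temperature after NADPH regeneration addition. Data normalized to full inhibition by 1.43 uM quinidine.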

Measured: Potency

CCCCCCCCCCCCC/C=C\[C@@H](O)[C@@H](N)CO
inactive: [2] > 46 µM | [3] | [4] | [5] | [7] | [8] | [9] | [10] | [11] | [13] | [14]
active: [1] 15.8 µM | [6] 10 µM | [12] 50.1 µM

CC(C)Oc1ccc2c(=O)c3cc(C(=O)O)ccc3oc2c1
inactive: [1] | [15] > 46 µM | [2] > 46 µM | [16] | [3] | [13] | [14]

CCCCCN=c1ccn(Cc2ccccc2)c2ccccc12
inactive: [15] > 46 µM | [2] > 46 µM | [18] | [13] | [14]
active: [1] 25.1 µM | [17] 0.316 µM | [19] 0.251 µM

c1ccc2sc(N3CCN(Cc4ccc5c(c4)OCO5)CC3)nc2c1
inactive: [15] > 46 µM | [2] > 46 µM | [16] | [18] | [12] | [13] | [14]
active: [1] 1 µM | [5] 0.631 µM

CCCCCCCC/C=C\CCCCCCCC(N)=O
active: [1] 6.31 µM
inactive: [15] > 46 µM | [2] > 46 µM | [16] | [3] | [13] | [14]

CC(C)NC[C@@H](O)COc1ccccc1-n1cccc1
inactive: [15] > 46 µM | [2] > 46 µM | [12] | [13] | [14]
active: [1] 3.98 µM

N[C@@H](C(=O)O)c1ccc(C(=O)O)c(O)c1
inactive: [1] | [15] > 46 µM | [2] > 46 µM | [16] | [12] | [13]
active: [14] 23.8 µM

N=C(N)SCCc1ccc(OCc2ccc([N+](=O)[O-])cc2)cc1
inactive: [15] > 46 µM | [2] > 46 µM | [16] | [3] | [12] | [13] | [14]
active: [1] 31.6 µM

O=C(NCCCN1CCCCCC1)[C@@H](c1ccccc1)C1CCCCC1
active: [1] 31.6 µM | [5] 3.98 µM | [20] 0.631 µM
inactive: [15] > 46 µM | [2] > 46 µM | [18] | [12] | [13] | [14]

CCC(C)(C)N=C(NC#N)Nc1cccnc1
active: [1] 12.6 µM | [5] 5.01 µM
inactive: [15] > 46 µM | [2] > 46 µM | [16] | [3] | [18] | [12] | [13] | [14]

N#C[C@H](Cc1ccc(O)cc1)c1ccc(O)cc1
inactive: [16] | [3] | [18] | [12] | [13] | [14]
active: [1] 12.6 µM

Reference: PubChem BioAssay (NCATS)
